Calls of active or inactive are those of the source. The calls were made as follows: active = hit-call score of the fitted dose curve at least 0.9, where 1 is the maximum; inactive = score below 0.9.

For the assay, the target named is Hepatocyte nuclear factor 6 (Homo sapiens) (UniProt Q9UBC0). Nature of the assay: ATG_HNF6_CIS: Attagene CIS-FACTORIAL HepG2 Assay for human Hepatocyte Nuclear Factor 6 (HNF6) (AID 2282952). Particulars: HepG2 Attagene cis-factorial HNF6 reporter transcription; actives raise or lower the signal. How it is done: ATG_CIS is a cell-based, multiplexed-readout assay that uses HepG2, a human liver cell line, with measurements taken at 24 hours after chemical dosing in a 24-well plate.ATG_HNF6_CIS is one of 52 assay component(s) measured or calculated from the ATG_CIS assay. It is designed to make measurements of mRNA induction, a form of inducible reporter, as detected with fluorescence intensity signals by Reverse transcription polymerase chain reaction (RT-PCR) and Capillary electrophoresis technology.Data from the assay component ATG_HNF6_CIS was analyzed into 1 assay endpoint. This assay endpoint, ATG_HNF6_CIS, was analyzed with bidirectional fitting relative to DMSO as the negative control and baseline of activity. Using a type of inducible reporter, measures of mRNA for gain or loss-of-signal activity can be used to understand the reporter gene at the transcription factor-level as they relate to the gene ONECUT1. Furthermore, this assay endpoint can be referred to as a primary readout, because this assay has produced multiple assay endpoints where this one serves a reporter gene function. To generalize the intended target to other relatable targets, this assay endpoint is annotated to the dna binding intended target family, where the subfamily is homeobox protein.
Sequence of Hepatocyte nuclear factor 6 (Homo sapiens) (Q9UBC0 whole entry, looked up): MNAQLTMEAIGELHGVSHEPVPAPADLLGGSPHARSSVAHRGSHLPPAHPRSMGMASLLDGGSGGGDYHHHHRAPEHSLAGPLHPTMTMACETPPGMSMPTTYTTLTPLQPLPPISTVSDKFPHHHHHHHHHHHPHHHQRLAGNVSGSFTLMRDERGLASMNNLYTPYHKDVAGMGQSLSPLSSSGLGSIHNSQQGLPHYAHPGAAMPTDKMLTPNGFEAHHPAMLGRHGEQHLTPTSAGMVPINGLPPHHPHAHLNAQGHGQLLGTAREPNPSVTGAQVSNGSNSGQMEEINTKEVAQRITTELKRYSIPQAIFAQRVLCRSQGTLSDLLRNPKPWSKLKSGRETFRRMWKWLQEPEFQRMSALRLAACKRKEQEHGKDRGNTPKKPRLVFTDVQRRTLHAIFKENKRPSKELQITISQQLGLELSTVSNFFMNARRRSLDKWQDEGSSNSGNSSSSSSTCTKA
Human liver HepG2 cells are transiently transfected with multiple reporter transcription units (MRTUs) in 6-well plates using FuGene 6 reagent (Roche; 3 ml FuGene/1 mg DNA). The MRTU constructs are regulated by a cis-regulating element (promoter). […] A major difference between the CIS and TRANS system is that in CIS activities of endogenous TFs are measured, whereas the TRANS assay evaluates changes in activities of exogenous, chimeric NR-Gal4 proteins. […] At the end of 24 hour incubation, total RNA was isolated using TriZol reagent (Invitrogen). The isolated RNA is then reverse-transcribed using oligo(dT) primer and Mo-MLV reverse transcriptase (Invitrogen) with DNAse I (Ambion) treatment for 30 min. The one-tenth of the produced cDNA was amplified by PCR using Taq DNA polymerase (Invitrogen) and two reporter sequence-specific primers. The PCR products were fluorescently labeled by primer extension with 6-arboxyfluorescein (6-FAM) 5'-labeled reporter sequence-specific primer (2 min at 95 C, 20 s at 68 C and 10 min at 72 C) and these products were digested with 5U of HpaI (New England Biolabs) for 2h at 37 C. The fragments were purified using Qiaquick PCR columns (Qiagen), analyzed on an ABI 3130xL genetic analyzer (Applied Biosystems) with peak positions identified by using a set of X-rhodamine (ROX)-labeled MapMarker1000 molecular weight standards (BioVentures). The raw capillary electrophoresis data was processed using Attagraph software (Attagene).
As to `O=C(Oc1ccccc1)c1ccccc1`, the compound was called inactive.

For `Clc1ccccn1`, the result was inactive.

Turning to `CCCCCCC1CCC(=O)O1` (stereo not given), the compound was called inactive.

On to `CC1=CCCC(C)(C)C12CCC(C)O2` (stereo not given), for which the outcome was inactive.

As to `NC(=O)c1ccc([N+](=O)[O-])cc1Cl`, the result was inactive.

`CCOc1ccc2c(c1)C(C)CC(C)(C)N2` (stereo not given): the outcome was inactive.

`O=C(O)c1cc(Cl)cc(Cl)c1O`: the compound was classed as inactive.

In the case of `CN(C)c1ccc(C(c2ccccc2)c2ccc(N(C)C)cc2)cc1`, the compound was classed as inactive.

Turning to `C[Si](C)(C)O[Si](C)(C)O[Si](C)(C)C`, the compound was called inactive.

Regarding `C1=CCC=C1`, the call was inactive.

`CN1CCCC1`: the compound was called inactive.

In the case of `CCC(C)=NO`, the compound was classed as inactive.

With `CC1=NN(c2cc(Cl)c(S(=O)(=O)O)cc2Cl)C(=O)C1N=Nc1ccc(S(=O)(=O)O)cc1` (stereo not given), the outcome was inactive.

Consider `CCCCCCC(O)CCCCCCCCCCC(=O)OC` (stereo not given), for which the result was inactive.

Consider `C=C(C)C(=O)OCC1CCCO1` (stereo not given), for which the compound was called inactive.

Turning to `C[C@H]1C[C@H]2[C@@H]3CCC4=CC(=O)C=C[C@]4(C)[C@@]3(F)[C@@H](O)C[C@]2(C)[C@@]1(O)C(=O)CO`, the call was inactive.

For the compound `CCCCOC(=O)COc1ccc(Cl)cc1Cl`, the compound was called inactive.

As for `CC[N+](CC)(CC(=O)Nc1c(C)cccc1C)Cc1ccccc1` (tested in a mixture with another compound), the compound was called inactive.

With `CN(C)CCCN1c2ccccc2CCc2ccc(Cl)cc21`, the result was inactive.

Take `C=CC(C)(CCC=C(C)C)OC(=O)c1ccccc1` (stereo not given): the compound was classed as inactive.

With `Cc1cc(O)cc(C)c1Cl`, the call was inactive.

On to `Brc1ccc(Oc2ccc(Br)cc2)cc1`, for which the compound was called inactive.

`CCCCCCCCCCCCCCCCCC[N+](C)(C)C`: the AC50 (in general, the concentration at which the activity in the assay is half-maximal) was 42.2 µM (active).

Take `[O-][n+]1ccc(Cl)cc1`: the result was inactive.

For `c1cc(N(CC2CO2)CC2CO2)ccc1Cc1ccc(N(CC2CO2)CC2CO2)cc1` (stereo not given), the result was inactive.

Regarding `COC(=O)c1ccccc1`, the outcome was inactive.

Regarding `CC(=O)OC(C)(C)Cc1ccccc1`, the call was inactive.

Regarding `CCCCCC[C@@H](O)C/C=C\CCCCCCCC(=O)O`, the AC50 is 160 µM (active).

Turning to `O=C(O)c1ccccc1C(=O)O`, the call was inactive.

For the compound `CCC(C)(CCC(C)C)C(=O)O` (stereo not given), the result was inactive.

Consider `CCCCCCCCCCC1CO1` (stereo not given), for which the result was inactive.

Regarding `Cc1ccccc1S(=O)(=O)O`, the call was inactive.

As for `O=S(=O)(O)c1cccc2ccccc12`, the outcome was inactive.

With `F[B-](F)(F)F`, the compound was called inactive.

On to `CO[Si](CCCNCCN)(OC)OC`, for which the outcome was inactive.

With `CCCCCCCC#N`, the call was inactive.

For the compound `Nc1nnc(-c2ccc([N+](=O)[O-])o2)o1`, the result was inactive.

Turning to `O=C(O)/C=C/C(=O)O`, the result was inactive.

As to `C=C1CC[C@H]2C[C@@H]1C2(C)C`, the call was inactive.

For the compound `COC(=O)CCSCCC(=O)OC`, the result was inactive.

Source of the values: PubChem BioAssay (EPA / NIEHS).
